# According to the supplement of paper PMC10849652:
# Of roughly 7,900 targets only a part is listed; those with a hit were picked by preference. About 0.6% of all pairs of compound and target were hits. Unmarked numbers belong to inactive results.
# Compound: NC(=O)Nc1cc(-c2cccc(F)c2)sc1C(=O)N[C@H]1CCCNC1
# Assay: log2 fold change, soluble protein after heating vs DMSO (PISA); higher = thermal stabilisation; K562 cells, 10 uM, 30 min; active = over 0.2 and 3.5 SD of the protein, either way, in both replicates (recomputed)
# How it was run: (§1)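 Soluble protein was defined as the supernatant after 21,000xg for 90 min. It came from K562 cells at 2×10^6 cells/mL given 10 μM compound for 30 min, heated in aliquots for 3 min across 48°C-58°C, pooled, and extracted in PBS with 0.5% NP-40 at 4°C, and was quantified by TMTpro 16plex LC-MS/MS with equalised channel sums. Thermal stability against control samples, from duplicates, is reported as log2 fold change.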
# Sequence of UniProt P34810 (P34810 whole entry, looked up): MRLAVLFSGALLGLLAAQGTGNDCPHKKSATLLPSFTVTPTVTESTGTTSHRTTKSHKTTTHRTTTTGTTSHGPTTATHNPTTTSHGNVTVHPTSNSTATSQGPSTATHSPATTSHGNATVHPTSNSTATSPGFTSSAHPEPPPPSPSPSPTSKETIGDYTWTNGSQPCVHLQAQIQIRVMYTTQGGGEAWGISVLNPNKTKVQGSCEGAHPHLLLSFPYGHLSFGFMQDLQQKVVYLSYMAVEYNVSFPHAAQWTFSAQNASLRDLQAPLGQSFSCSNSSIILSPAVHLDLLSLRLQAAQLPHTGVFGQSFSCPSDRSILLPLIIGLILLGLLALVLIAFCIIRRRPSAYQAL
# Sequence of UniProt Q6UUV9 (Q6UUV9 whole entry, looked up): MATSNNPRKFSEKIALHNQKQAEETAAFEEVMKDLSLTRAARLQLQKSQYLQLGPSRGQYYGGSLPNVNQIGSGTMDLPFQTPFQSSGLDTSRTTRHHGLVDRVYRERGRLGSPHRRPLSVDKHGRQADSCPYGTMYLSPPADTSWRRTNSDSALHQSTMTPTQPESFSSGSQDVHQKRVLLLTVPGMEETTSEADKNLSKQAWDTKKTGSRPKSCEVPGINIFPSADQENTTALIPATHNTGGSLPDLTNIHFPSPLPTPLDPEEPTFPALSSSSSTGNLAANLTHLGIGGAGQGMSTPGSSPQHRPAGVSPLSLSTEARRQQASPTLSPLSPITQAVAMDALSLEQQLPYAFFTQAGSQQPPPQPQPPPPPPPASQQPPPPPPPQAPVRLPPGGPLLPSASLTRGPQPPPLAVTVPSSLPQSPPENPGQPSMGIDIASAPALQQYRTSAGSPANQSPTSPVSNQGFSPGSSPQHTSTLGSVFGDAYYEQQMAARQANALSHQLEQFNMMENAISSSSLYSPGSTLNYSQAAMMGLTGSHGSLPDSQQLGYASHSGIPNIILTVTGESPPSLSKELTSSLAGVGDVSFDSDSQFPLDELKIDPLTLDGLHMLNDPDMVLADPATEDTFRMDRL
# Sequence of UniProt Q70SY1 (Q70SY1 whole entry, looked up): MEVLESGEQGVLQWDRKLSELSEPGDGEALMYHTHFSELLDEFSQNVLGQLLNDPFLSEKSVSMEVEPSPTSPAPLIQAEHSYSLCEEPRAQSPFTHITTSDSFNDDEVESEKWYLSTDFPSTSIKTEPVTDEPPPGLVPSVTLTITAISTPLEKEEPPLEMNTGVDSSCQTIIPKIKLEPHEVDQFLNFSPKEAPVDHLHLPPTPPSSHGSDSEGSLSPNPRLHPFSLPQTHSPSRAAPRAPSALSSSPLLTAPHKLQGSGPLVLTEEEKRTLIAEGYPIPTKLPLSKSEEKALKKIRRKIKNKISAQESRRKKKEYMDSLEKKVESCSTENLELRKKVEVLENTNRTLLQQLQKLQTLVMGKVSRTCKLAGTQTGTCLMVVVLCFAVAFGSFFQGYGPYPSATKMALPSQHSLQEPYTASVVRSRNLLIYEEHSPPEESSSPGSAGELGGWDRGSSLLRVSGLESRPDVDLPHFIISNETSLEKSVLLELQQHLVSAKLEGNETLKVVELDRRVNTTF
# Sequence of UniProt O95628 (O95628 whole entry, looked up): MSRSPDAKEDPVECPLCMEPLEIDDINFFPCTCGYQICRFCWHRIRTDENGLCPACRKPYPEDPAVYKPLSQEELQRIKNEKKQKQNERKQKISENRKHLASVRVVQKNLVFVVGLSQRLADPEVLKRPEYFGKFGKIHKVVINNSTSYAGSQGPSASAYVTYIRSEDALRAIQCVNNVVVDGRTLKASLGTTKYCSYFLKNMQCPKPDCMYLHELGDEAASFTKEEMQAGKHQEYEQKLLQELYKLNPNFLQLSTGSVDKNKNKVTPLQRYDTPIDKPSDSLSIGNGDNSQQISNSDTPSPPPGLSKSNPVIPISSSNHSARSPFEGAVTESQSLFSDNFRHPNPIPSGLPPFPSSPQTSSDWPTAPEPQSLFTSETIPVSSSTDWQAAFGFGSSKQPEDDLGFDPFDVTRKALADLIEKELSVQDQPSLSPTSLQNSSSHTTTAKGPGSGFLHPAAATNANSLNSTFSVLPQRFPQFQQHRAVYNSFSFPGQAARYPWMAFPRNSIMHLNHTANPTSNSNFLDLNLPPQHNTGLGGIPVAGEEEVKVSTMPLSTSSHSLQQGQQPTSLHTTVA
# Sequence of UniProt O75122 (O75122 whole entry, looked up): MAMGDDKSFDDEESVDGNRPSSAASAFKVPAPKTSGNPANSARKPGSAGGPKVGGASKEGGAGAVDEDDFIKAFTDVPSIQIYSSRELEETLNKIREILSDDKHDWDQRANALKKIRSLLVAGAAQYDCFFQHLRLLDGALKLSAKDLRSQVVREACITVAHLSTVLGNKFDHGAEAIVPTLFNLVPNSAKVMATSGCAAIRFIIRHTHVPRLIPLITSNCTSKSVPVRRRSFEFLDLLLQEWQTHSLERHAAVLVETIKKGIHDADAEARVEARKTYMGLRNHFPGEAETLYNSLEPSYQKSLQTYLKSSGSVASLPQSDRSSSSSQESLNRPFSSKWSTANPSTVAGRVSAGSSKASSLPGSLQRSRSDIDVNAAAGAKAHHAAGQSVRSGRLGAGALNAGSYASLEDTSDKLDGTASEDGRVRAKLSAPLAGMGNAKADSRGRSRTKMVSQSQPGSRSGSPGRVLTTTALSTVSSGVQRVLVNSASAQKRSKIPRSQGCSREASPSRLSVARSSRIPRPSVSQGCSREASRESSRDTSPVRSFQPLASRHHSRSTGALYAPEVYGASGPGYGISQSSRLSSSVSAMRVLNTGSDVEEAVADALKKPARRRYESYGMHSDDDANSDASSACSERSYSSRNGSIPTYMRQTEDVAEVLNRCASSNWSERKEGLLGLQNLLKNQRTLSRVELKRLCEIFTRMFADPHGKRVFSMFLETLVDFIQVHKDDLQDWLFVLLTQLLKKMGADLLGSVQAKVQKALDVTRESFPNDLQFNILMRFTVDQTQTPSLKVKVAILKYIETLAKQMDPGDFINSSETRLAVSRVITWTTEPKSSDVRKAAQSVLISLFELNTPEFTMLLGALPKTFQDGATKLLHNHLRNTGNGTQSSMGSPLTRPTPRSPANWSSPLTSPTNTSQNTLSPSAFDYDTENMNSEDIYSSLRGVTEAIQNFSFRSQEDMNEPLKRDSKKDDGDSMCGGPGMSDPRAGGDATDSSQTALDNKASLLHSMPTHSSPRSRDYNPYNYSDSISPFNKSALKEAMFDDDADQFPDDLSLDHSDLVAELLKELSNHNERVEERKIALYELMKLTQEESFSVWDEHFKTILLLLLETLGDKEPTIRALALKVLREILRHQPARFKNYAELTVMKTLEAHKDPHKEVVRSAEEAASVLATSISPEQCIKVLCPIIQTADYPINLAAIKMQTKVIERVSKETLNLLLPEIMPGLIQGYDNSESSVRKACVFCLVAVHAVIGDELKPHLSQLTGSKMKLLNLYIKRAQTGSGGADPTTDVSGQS
# Sequence of UniProt Q9UJA2 (Q9UJA2 whole entry, looked up): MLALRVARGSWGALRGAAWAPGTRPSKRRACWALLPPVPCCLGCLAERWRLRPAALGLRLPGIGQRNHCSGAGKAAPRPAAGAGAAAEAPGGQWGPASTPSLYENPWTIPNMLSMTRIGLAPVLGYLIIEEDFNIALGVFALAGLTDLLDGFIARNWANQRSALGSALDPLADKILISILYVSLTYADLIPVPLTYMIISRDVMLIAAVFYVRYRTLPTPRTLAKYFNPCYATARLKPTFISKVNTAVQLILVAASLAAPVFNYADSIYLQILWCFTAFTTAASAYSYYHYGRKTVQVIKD
# Sequence of UniProt O75956 (O75956 whole entry, looked up): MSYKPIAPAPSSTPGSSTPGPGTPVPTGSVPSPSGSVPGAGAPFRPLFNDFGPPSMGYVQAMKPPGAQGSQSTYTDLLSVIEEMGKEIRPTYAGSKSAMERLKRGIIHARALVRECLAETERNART
# Sequence of UniProt Q9BSQ5 (Q9BSQ5 whole entry, looked up): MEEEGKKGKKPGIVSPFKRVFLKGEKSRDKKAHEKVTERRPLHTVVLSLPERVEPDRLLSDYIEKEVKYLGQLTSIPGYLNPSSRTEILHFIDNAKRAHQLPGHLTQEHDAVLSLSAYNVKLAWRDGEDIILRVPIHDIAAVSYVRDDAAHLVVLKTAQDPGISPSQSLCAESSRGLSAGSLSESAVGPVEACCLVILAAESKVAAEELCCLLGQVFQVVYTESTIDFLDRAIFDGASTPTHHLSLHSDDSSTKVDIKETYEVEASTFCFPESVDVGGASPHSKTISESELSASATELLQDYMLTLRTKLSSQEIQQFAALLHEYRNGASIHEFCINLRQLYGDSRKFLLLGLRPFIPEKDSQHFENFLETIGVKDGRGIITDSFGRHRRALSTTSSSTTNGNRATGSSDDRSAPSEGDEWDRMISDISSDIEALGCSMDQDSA
# Sequence of UniProt Q9P0B6 (Q9P0B6 whole entry, looked up): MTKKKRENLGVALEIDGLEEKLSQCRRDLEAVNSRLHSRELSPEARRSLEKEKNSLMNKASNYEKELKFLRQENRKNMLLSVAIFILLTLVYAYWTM
# Sequence of UniProt Q6UUV7 (Q6UUV7 whole entry, looked up): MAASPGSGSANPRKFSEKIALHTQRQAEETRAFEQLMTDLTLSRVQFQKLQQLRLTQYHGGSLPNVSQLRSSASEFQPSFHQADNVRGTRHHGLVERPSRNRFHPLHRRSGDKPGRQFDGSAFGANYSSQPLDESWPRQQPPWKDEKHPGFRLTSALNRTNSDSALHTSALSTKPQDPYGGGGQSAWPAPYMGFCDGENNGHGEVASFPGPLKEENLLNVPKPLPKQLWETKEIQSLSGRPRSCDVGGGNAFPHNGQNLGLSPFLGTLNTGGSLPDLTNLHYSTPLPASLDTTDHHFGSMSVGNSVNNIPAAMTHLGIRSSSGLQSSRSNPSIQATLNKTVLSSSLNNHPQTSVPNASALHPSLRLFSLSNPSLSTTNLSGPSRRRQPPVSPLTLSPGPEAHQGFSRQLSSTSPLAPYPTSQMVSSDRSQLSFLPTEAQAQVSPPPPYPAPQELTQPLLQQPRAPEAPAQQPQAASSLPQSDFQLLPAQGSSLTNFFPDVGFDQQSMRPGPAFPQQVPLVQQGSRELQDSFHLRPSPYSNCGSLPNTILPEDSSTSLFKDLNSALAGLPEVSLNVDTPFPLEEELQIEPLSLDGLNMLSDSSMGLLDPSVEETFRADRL
row,Target,log2 fold change
1,CRTC1 isoform 2 (UniProt Q6UUV9),-0.132
2,CCDC167 (UniProt Q9P0B6),0.014
3,CCM2 isoform 2 (UniProt Q9BSQ5),-0.103
4,CRLS1 (UniProt Q9UJA2),0.323 (active)
5,CD68 (UniProt P34810),0.039
6,CD84 (UniProt Q9UIB8),-0.182
7,CCDC57 (UniProt Q2TAC2),-0.025
8,C6orf120 (UniProt Q7Z4R8),0.068
9,CRTC3 (UniProt Q6UUV7),-0.754 (active)
10,COMMD3-BMI1 (UniProt R4GMX3),0.003
11,COMMD1 (UniProt Q8N668),-0.043

# Compound: NC(=O)c1cnc(N[C@@H]2CCCC[C@@H]2N)nc1Nc1cccc(-n2nccn2)c1
# Assay: as above
# How it was run: as §1
row,Target,log2 fold change
1,CCDC82 (UniProt Q8N4S0),-0.083
2,CKS2 (UniProt P33552),-0.021
3,CDK2AP2 (UniProt O75956),-0.05
4,"CCDC187, A0A1W2PQX5",-0.147
5,CREB3L2 (UniProt Q70SY1),-0.102
6,CNOT4 isoform 9 (UniProt O95628),-0.115
7,CRTC1 isoform 2 (UniProt Q6UUV9),-0.151
8,CLASP2 (UniProt O75122),-0.049
9,CARD9 (UniProt Q9H257),0.37
10,CFAP47 (UniProt Q6ZTR5),0.022
11,CD84 (UniProt Q9UIB8),-0.036
12,CEMIP2 (UniProt Q9UHN6),0.072
13,C5orf30 (UniProt Q96GV9),-0.191
14,CAD (UniProt H7BZB3),0.124
15,COMMD3-BMI1 (UniProt R4GMX3),0.076
16,CEBPZOS (UniProt A8MTT3),0.022
17,CASK (UniProt O14936),0.026
18,CCND3 (UniProt P30281),-0.204
19,CLINT1 (UniProt Q14677),0.001

# Compound: NC1(c2ccc(-c3nc4ccn5c(=O)[nH]nc5c4cc3-c3ccccc3)cc2)CCC1
# Assay: as above
# How it was run: as §1
row,Target,log2 fold change
1,CCDC82 (UniProt Q8N4S0),-0.146
2,CKS2 (UniProt P33552),-0.039
3,CDK2AP2 (UniProt O75956),0.14
4,CSNK1A1 isoform 3 (UniProt P48729),-0.204
5,CREB3L2 (UniProt Q70SY1),-0.074
6,CNOT4 isoform 9 (UniProt O95628),-0.077
7,CNRIP1 (UniProt Q96F85),0.258
8,CLASP2 (UniProt O75122),0.046
9,CCDC167 (UniProt Q9P0B6),0.046
10,CCM2 isoform 2 (UniProt Q9BSQ5),-0.09
11,CRLS1 (UniProt Q9UJA2),0.027
12,CD68 (UniProt P34810),-0.106
13,CFAP58 (UniProt Q5T655),0.028
14,CLN3 (UniProt Q13286),-0.112
15,CEMIP2 (UniProt Q9UHN6),-0.243
16,CCDC57 (UniProt Q2TAC2),-0.014
17,CRTC3 (UniProt Q6UUV7),-0.007
18,CCNL1 (UniProt Q9UK58),-0.224
19,CEBPZOS (UniProt A8MTT3),-0.124
20,COMMD1 (UniProt Q8N668),0.051
21,CCND3 (UniProt P30281),-0.001
22,CLINT1 (UniProt Q14677),0.037
